High-throughput results: PubChem BioAssay, National Center for Advancing Translational Sciences (NCATS)
Most compounds without a hit are left out; they make up all but 21% or so of the library.
Pf growth 96h = Primary qHTS for delayed death inhibitors of the malarial parasite plastid, 96 hour incubation | P. falciparum luciferase reporter growth, 96 h | AID 504834, 2011 | Potency, µM (top dose mostly 28.7 µM), for inactives: top-dose activity change, negative = inhibition, most hits filed as inhibitors | 320,000 compounds, 6.9% hits; also: potency is read from the fitted curve at half-maximal effect; % is scaled to controls: 0 for no effect and ±100 for the full control effect
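P. falciparum expressing integrated firefly luciferase, in erythrocytes at 2% hematocrit, 0.05% parasitemia, incubated with compounds 96 h at 37 C, 5% CO2. Growth inhibition read as loss of luminescence; two-generation exposure targets delayed-death apicoplast inhibitors.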
CHX counter = Cycloheximide Counterscreen for Small Molecule Inhibitors of Shiga Toxin. cell reporter, cycloheximide protein synthesis inhibition counterscreen. max response, %. 300,000 compounds, 12% hits; in the data active = max response mostly above about 13%, no sharp cut-off; inactive = mostly below about 14%; also: read at 38.3 µM for the half of the compounds with a filed dose; 0% is about no effect
Pf growth 48h = Primary qHTS for delayed death inhibitors of the malarial parasite plastid, 48 hour incubation. P. falciparum luciferase growth in erythrocytes, 48 h. Potency, µM (titrated, usually from 28.7 µM), without a hit: top-dose activity change, negative = inhibition, usual class: inhibitors. 310,000 compounds, 5.9% hits. AID 504832, 2011; also: potency is read from the fitted curve at half-maximal effect; % is scaled to controls: 0 for no effect and ±100 for the full control effect
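Firefly luciferase activity from engineered P. falciparum reports growth; inhibitors lower the luminescent signal. Cultures contained 2% hematocrit erythrocytes at 0.1% final parasitemia.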
Shiga inhibitor = A qHTS for Small Molecule Inhibitors of Shiga Toxin. inhibition, % at 38.7 µM. 290,000 compounds, 9.2% hits. Vero cells, Shiga toxin protein synthesis inhibition reporter; in the data active = inhibition mostly above about 28%, no sharp cut-off; inactive = mostly below about 43%; also: 0% is about no effect
CLK4 cf ADPGlo = Confirmaiton Assay for Inhibitors of CDC-like Kinase 4 (ADP-Glo Assay); 65 compounds, 80% hits; Potency, µM (titrated, usually from 80 µM), for inactives: at the top dose activity, negative = inhibition, actives largely listed as inhibitors; shares compounds with Pf growth 48h; AID 1969, 2009; recombinant Clk4, RS peptide, ADP-Glo luminescence
Target sequence (Q9HAZ1 whole entry, looked up): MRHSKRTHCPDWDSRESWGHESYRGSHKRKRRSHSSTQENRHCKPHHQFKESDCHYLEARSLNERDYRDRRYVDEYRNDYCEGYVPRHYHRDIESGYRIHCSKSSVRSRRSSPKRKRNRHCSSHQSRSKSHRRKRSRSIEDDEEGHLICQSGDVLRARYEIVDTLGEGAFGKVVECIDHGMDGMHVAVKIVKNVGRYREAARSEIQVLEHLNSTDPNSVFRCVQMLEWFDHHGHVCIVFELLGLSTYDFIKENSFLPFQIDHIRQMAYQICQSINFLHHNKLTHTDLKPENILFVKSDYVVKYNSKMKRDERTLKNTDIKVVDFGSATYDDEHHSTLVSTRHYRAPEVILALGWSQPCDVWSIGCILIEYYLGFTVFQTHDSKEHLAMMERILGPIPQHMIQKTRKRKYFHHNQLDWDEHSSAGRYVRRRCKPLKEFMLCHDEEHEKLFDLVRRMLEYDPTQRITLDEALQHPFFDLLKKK
CLK4 cf ADP-FP = Confirmation Assay for Inhibitors of CDC-like Kinase 4 (ADP-FP Assay); shares compounds with Pf growth 48h; recombinant Clk4, ADP Transcreener FP, RS peptide; Potency, µM (highest dose often 80 µM), for inactives: at the top dose activity, negative = inhibition, actives largely listed as inhibitors; 65 compounds, 70% hits; AID 1983, 2009
Active calls of the source: *; ? = inconclusive; / = no result shown; ! = not active in a repeat. Unless noted, calls follow the shape of the dose curve; as a rule, active = well fitted curve in the direction sought with a large enough effect; inconclusive = small, poorly fitted or top-dose-only effect, or another doubt; inactive = no such curve, though single readings can be large; an effect the other way counts as inactive or inconclusive.

SMILES | Pf growth 96h | CHX counter | Pf growth 48h | Shiga inhibitor | CLK4 cf ADPGlo | CLK4 cf ADP-FP
c1coc(-c2ccc3ncnc(NCc4cccs4)c3c2)c1 | ? | / | ? | / | 28µM* | 28µM*
Nc1nnc(SCCCOc2ccc(F)cc2)s1 | ? | -2 | -18% | -23 | / | /
c1cncc(CNc2ncnc3ccc(-c4ccoc4)cc23)c1 | ? | / | ? | / | 0.56µM* | 1µM*
CCC(C(=O)Nc1cccnc1)c1ccccc1 (stereo unspecified) | -19% | 3 | 27% | -6 | / | /
Clc1ccccc1-c1ccc2ncnc(NCc3cccs3)c2c1 | 3.7µM* | / | 5.9µM* | / | 6.3µM* | ?
c1nc(NCc2ccc3c(c2)OCO3)c2cc(-c3ccc4c(c3)OCCO4)ccc2n1 | ? | / | 13µM* | / | 1.8µM* | 2.2µM*
Fc1cccc(CNc2ncnc3ccc(-c4cccc(Cl)c4)cc23)c1 | 2.9µM* | / | 6.6µM* | / | 7.1µM* | 13µM*
Cc1nn(-c2ccccc2)c(C)c1S(=O)(=O)O | -20% | -2 | 8% | 4 | / | /
CN(CC(=O)NC1CCCCCCC1)S(=O)(=O)c1cnc[nH]1 | 21% | 8 | -7% | -6 | / | /
Cc1cccc(-c2ccc3ncnc(NCc4cccs4)c3c2)c1 | 3.3µM* | / | 3.7µM*! | / | 7.9µM* | 16µM*
Cc1cccc(CNc2ncnc3ccc(-c4cccnc4)cc23)c1 | 6.6µM* | / | 12µM* | / | 2.8µM* | 5µM*
Cc1cccc(CNc2ncnc3ccc(-c4ccoc4)cc23)c1 | 8.3µM* | / | 15µM* | / | 0.25µM* | 0.28µM*
Cc1cccc(CNc2ncnc3ccc(-c4ccc5c(ccn5C)c4)cc23)c1 | 1.9µM* | / | 3.3µM* | / | ? | ?
Cn1ccc2cc(-c3ccc4ncnc(NCc5ccc6c(c5)OCO6)c4c3)ccc21 | ? | / | 13µM* | / | ? | -17%
CCOC(=O)c1sc2nc(C)nc(SCC(=O)N(C)C3CCS(=O)(=O)C3)c2c1C (stereo unspecified) | 5% | 13 | 31% | 21 | / | /
Cc1ccc(NC(=O)C2CCCN(S(=O)(=O)c3cccs3)C2)cc1 (stereo unspecified) | ? | 5 | -1% | -26 | / | /
O=C(NNC(=O)c1cc(-c2cccc(Br)c2)nc2ccccc12)c1csc(N2CCOCC2)n1 | -2% | / | -20% | / | / | /
Nn1c(SCC(=O)NCC2CCCO2)nnc1-c1ccc(OC(F)F)cc1 (stereo unspecified) | 37% | / | 5% | / | / | /
Cc1c(Cl)cccc1Nc1ncccc1C(=O)O | 78% | -1 | 35% | 20 | / | /
c1cncc(CNc2ncnc3ccc(-c4ccc5c(c4)OCO5)cc23)c1 | 8% | / | ? | / | 0.13µM* | 0.089µM*
CC(C)Cn1c(S(=O)(=O)O)nc2ccccc21 | 0% | 8 | ? | -1 | / | /
COc1cccc(-c2ccc3ncnc(NCc4ccc5c(c4)OCO5)c3c2)c1 | 7.4µM* | / | 9.3µM* | / | 1.3µM* | 2.2µM*
CSCC[C@H](NC(=O)N1CCn2c1nc1ccccc12)C(=O)NCc1ccco1 | 20% | -11 | 5% | 13 | / | /
COC(=O)C(Cc1ccccc1)NC(=O)COc1ccc(C(C)(C)C)cc1 (stereo unspecified) | 25% | -3 | / | -10 | / | /
Clc1cccc(-c2ccc3ncnc(NCc4ccc5c(c4)OCO5)c3c2)c1 | 1.5µM* | / | 6.6µM* | / | ? | ?
SMILES | Pf growth 96h | CHX counter | Pf growth 48h | Shiga inhibitor | CLK4 cf ADPGlo | CLK4 cf ADP-FP
COc1ccc(Cl)cc1C(=O)Nc1nc2ccccc2[nH]1 | -42% | -1 | -48% | 4 | / | /
Clc1cccc(-c2ccc3ncnc(NCc4cccs4)c3c2)c1 | 3.3µM* | / | 12µM* | / | 4µM* | 7.9µM*
O=C(NCc1ccc(Cl)cc1)c1ccc(-c2ccccc2C(F)(F)F)o1 | 0% | 0 | -7% | -11 | / | /
Fc1cccc(CNc2ncnc3ccc(-c4ccoc4)cc23)c1 | ? | / | ? | / | 3.5µM* | 3.5µM*
O=C([C@@H]1Cc2ccccc2CN1)N1CCN(Cc2ccccc2)CC1 | -1% | -2 | -6% | -3 | / | /
Cc1cccc(CNc2ncnc3ccc(-c4ccc5c(c4)OCCO5)cc23)c1 | 3.3µM* | / | 4.7µM* | / | 0.56µM* | 0.71µM*
COc1ccc(Cl)cc1NC(=O)CN1C(=O)CC(C)S(=O)(=O)c2ccccc21 (stereo unspecified) | 30% | 7 | ? | 26 | / | /
Cc1cccc(-c2ccc3ncnc(NCc4cccnc4)c3c2)c1 | ? | / | 9.3µM* | / | 6.3µM* | 10µM*
CCOC(=O)N=Nc1c(O)n(C)c2ccccc12 | 87% | 10 | 35% | 26 | / | /
